# From PubChem BioAssay (NCI)
# “And” between values parts separate entries of the source, which are not always exact repeats. Equal entries are not always repeated. About 79,000 compounds went through this panel and 15% of them were active in at least one assay; those are over-represented in the sample as a whole. Some compounds were tested as several samples or in several runs, with calls that do not always agree. The source made the active and inactive calls. Cut-off read from the data, not from the text of the source: active = growth inhibition above about 70%; inactive = the rest.
# Assay: NCI Yeast Anticancer Drug Screen. Data for the mec2-1 strain (AID 157)
# Settings: S. cerevisiae mec2-1 strain, stronger effect = higher value
# Protocol: Growth inhibition of yeast strains with defined genetic alterations is measured as a screen for potential anti-cancer activity. Selected strains with alterations in DNA damage repair or cell cycle control were exposed to compounds and growth inhibition was measured relative to vehicle treated controls. The strain used in this assay is mec2-1
# [1] = at 5.0 µM (retest, dose inferred, filed as 0.5)
# [2] = at 50.0 µM (retest, dose inferred, filed as 5.0)
Compound,growth inhibition [1],growth inhibition [2],growth inhibition (at 50.0 µM)
Cc1cc2c(C(C)C)c(O)c(O)c(C=Nc3ccccc3S)c2c(O)c1-c1c(C)cc2c(C(C)C)c(O)c(O)c(C=Nc3ccccc3S)c2c1O,-12% (inactive),28% (inactive),55% (inactive)
Cc1ccc(S(=O)(=O)N/N=C2/C(=O)c3cccc4cccc2c34)cc1,-15% (inactive),64% (inactive),12.8% (inactive)
[N-]=[N+]=CC(=O)OCC1NC(=O)C(COC(=O)C=[N+]=[N-])NC1=O (configuration not stated),2% (inactive),6% (inactive),-20.1% (inactive) and 85.7% (active)
S=c1nc[nH]c2[nH]ccc12,2% (inactive),-3% (inactive),0.6% (inactive)
CCCCCCCCCCSC(=N)N,-48% (inactive) and -3% (inactive),71% (active) and 86% (active),49.8% (inactive) and 89.2% (active)
Cc1[nH]c2ccccc2c1C1Cc2ccccc2N1 (configuration not stated),12% (inactive) and 24% (inactive),14% (inactive) and 59% (inactive),36.2% (inactive) and 78.5% (active)
COc1cc2c3c(c1)SCCC(=O)N3CCN2,4% (inactive),4% (inactive),81.2% (active)
CN1C(c2ccccc2)CC(=NOCc2ccccc2)CC1c1ccccc1 (configuration not stated),94% (active),97% (active),83.8% (active)
c1cc2c3c(cccc3c1)-c1cnccc1-2,36% (inactive),84% (active),92.7% (active)
CC1(C)N(OC2CCCCO2)C(c2ccccc2)C(c2ccccc2)=[N+]1[O-] (configuration not stated),12% (inactive),21% (inactive),3.05% (inactive)
CCn1c2ccccc2c2ccc(N=Cc3ccc(N(C)C)cc3)cc21,-1% (inactive),17% (inactive),41.5% (inactive)
O[Si](c1ccccc1)(c1ccccc1)c1ccccc1.O[Si](c1ccccc1)(c1ccccc1)c1ccccc1.O[Si](c1ccccc1)(c1ccccc1)c1ccccc1.[O]=[V],37% (inactive),50% (inactive),67% (inactive)
COc1cc(C2C(C#N)=C(C)Nc3nc(N)nc(N)c32)cc(OC)c1OC (configuration not stated),-7% (inactive),13% (inactive),3.75% (inactive)
O=S(=O)(O)c1ccc2cc(N=Nc3c(O)ccc4ccccc34)ccc2c1,2% (inactive),12% (inactive),5.45% (inactive)
